Compound activity as filed in PubChem BioAssay.
Sampled rows, rich in hits. Any-hit rate of the full collection: about 2.9%.
dFosB activator: activators of delta FosB homodimer, primary screen, biochemical, fluorescence polarization, TAMRA-CDK5 oligo, single point; Protein FosB (Mus musculus), P13346; purified delta FosB; percent of positive-control signal above neutral wells; activation, % at 25 µM; 340,000 compounds, 0.99% hits; AID 493131, 2011;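 active = mean activation above about 17%, with every replicate also reaching it, limit read from the data, passing the limit was not always enough; inconclusive = only one of the two conditions met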
Target sequence (P13346 whole entry, looked up): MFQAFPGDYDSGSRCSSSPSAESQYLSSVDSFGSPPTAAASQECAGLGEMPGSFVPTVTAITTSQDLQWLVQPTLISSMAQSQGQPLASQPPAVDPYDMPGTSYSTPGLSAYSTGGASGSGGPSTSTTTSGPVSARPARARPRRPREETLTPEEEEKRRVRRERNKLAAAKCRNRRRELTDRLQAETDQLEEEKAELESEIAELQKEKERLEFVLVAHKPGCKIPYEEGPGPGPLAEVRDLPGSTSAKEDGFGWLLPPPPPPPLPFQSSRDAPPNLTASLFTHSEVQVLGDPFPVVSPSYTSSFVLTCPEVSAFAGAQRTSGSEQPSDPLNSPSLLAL
MEKK2 WT-MEK5: modulators of MEK5 binding to wildtype MEKK2, primary screen, biochemical, multiplex bead flow cytometry, Alexa488-MEK5; Alexa488-MEK5 binding to MEKK2 WT; actives lie on both sides; binding response (% of control), % at 10 µM; 290,000 compounds, 1.1% hits; in the data active = binding response below about 67% or above about 130%; inconclusive = no clear call, values can overlap the other calls; inactive = in between
MEKK3 PB1 HTS: modulators of MEKK3-MEK5 PB1 binding, primary screen, biochemical, wildtype MEKK3, multiplex bead flow cytometry, Alexa488-MEK5. AID 1529, 2009. Mitogen-activated protein kinase kinase kinase 3 (Homo sapiens), Q99759. binding response (% of control), % at 10 µM. 290,000 compounds, 1.4% hits. bead-based flow cytometry, Alexa488-MEK5 binding to MEKK3; actives lie on both sides; 0 = blocked by unlabeled MEK5, 100 = vehicle;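 active = binding response more than 3 SD above or below the average of its plate-row segment, actives on both sides; inconclusive = wells at one plate position flagged as instrument error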;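 also: Alexa488 bead fluorescence after subtracting the streptavidin-only scavenger bead signal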
FID counter: compounds displacing fluorescent DNA intercalator, primary screen, artefact control for HCV NS3 helicase inhibitor project, biochemical, FID fluorescence | 290,000 compounds, 0.17% hits | DNA fluorescent intercalator displacement | AID 1845, 2009 | inhibition, % at 7.9 µM; in the data active = inhibition above about 37%;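 also: higher means more ethidium bromide displaced from hairpin DNA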
MEKK2 mut-MEK5: MEK5 binding signal on mutant MEKK2 PB1, primary screen, biochemical, multiplex bead flow cytometry, Alexa488-MEK5; Alexa488-MEK5 binding to MEKK2 mutant; percent response, % at 10 µM; 290,000 compounds, 0.35% hits; in the data active = percent response above about 24%, passing the limit was not always enough
MEKK2wt confirm: modulators of MEK5 binding to wildtype MEKK2, confirmation, biochemical, single concentration, multiplex bead flow cytometry; binding response (% of control), % at 10 µM; 5,900 compounds, 2.4% hits; AID 1892, 2009; Alexa488-MEK5 binding to MEKK2 WT; actives lie on both sides; shares compounds with MEKK3 PB1 HTS; in the data active = binding response below about 16% or above about 210%; inactive = in between
MEKK2mut confirm: mutant MEKK2 PB1-MEK5 binding signal retest – biochemical, single concentration, multiplex bead flow cytometry, confirmation. Alexa488-MEK5 binding to MEKK2 mutant. AID 1893, 2009. shares compounds with MEKK3 PB1 HTS. 5,900 compounds, 2% hits. percent response, % at 10 µM; in the data active = percent response mostly above about 71%, no sharp cut-off; inactive = mostly below about 38%;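 also: higher means compound restores mutant binding toward wildtype level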
MEKK3 confirm: MEKK3 wild-type PB1 binding to MEK5, inhibitors, confirmation, biochemical, bead multiplex flow cytometry, single concentration, wildtype; binding response (% of control), % at 10 µM; Alexa488-MEK5 binding to MEKK3; active compounds read low; shares compounds with MEKK3 PB1 HTS; 5,900 compounds, 1.8% hits;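 active = binding response below 72% of control, or above a set upper limit, though filed actives all read lower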;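 also: lower values mean stronger disruption of MEK5 binding to MEKK3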
Each line names hits and unclear results; the compound was inactive in the other large screens (follow-up assays come after a bar, where shown); [ ] = dose if it differs, or a comment.

Cc1ccc(C(c2nnnn2Cc2cccs2)N2CCN(C(=O)c3ccco3)CC2)cc1 (configuration not stated)	none
COc1ccc(Nc2ccc(C(N)=O)cc2[N+](=O)[O-])cc1	MEKK3 PB1 HTS 57.0[inhibitor] | MEKK2wt confirm inactive | MEKK2mut confirm inactive | MEKK3 confirm inactive
COCCCn1c(=O)c2ccccc2n(CC(=O)NC2CCCC2)c1=O	none
O=C(N1CCCCC1)N1CCC(c2nc3ccccc3[nH]2)CC1	MEKK2 WT-MEK5 2.0[inhibitor], MEKK3 PB1 HTS 1.0[inhibitor] | MEKK2wt confirm inactive | MEKK2mut confirm inactive | MEKK3 confirm inactive
O=C(Nc1ccc(-c2nc3ccccc3s2)c(OC(=O)c2ccccc2)c1)c1ccccc1	none
CC(=O)OCCNc1cc(N2CCN(C)CC2)c2noc3c2c1C(=O)c1ccccc1-3	none
O=C(Nc1cccc(CNCCc2c[nH]c3ccccc23)c1)c1ccccc1Cl	MEKK2 WT-MEK5 150, MEKK2 mut-MEK5 32 | MEKK2wt confirm inactive | MEKK2mut confirm inactive | MEKK3 confirm inactive
COc1ccc(-c2csc(N(CCCN(C)C)C(=O)c3ccc(C(C)(C)C)cc3)n2)cc1	MEKK2 WT-MEK5 162, MEKK2 mut-MEK5 26 | MEKK2wt confirm inactive | MEKK2mut confirm inactive | MEKK3 confirm inactive
O=C(CN(c1cccc([N+](=O)[O-])c1)S(=O)(=O)c1ccccc1)N(Cc1ccccc1)Cc1ccccc1	MEKK3 PB1 HTS 137 | MEKK2wt confirm inactive | MEKK2mut confirm inactive | MEKK3 confirm inactive
CN(C)CCNC(=O)c1sc2nc(-c3ccccc3)cc(C(F)(F)F)c2c1N	dFosB activator 19.0, MEKK2 WT-MEK5 158.0 | MEKK2wt confirm inactive | MEKK2mut confirm inactive | MEKK3 confirm inactive
CCOC(=O)C1CCN(CC(O)COc2ccc(C(C)(C)CC)cc2)CC1 (configuration not stated)	MEKK2 WT-MEK5 0.0[inhibitor], MEKK3 PB1 HTS 2.0[inhibitor] | MEKK2wt confirm inactive | MEKK2mut confirm inactive | MEKK3 confirm inactive
OCCN(Cc1nc(-c2ccc3c(c2)OCO3)no1)Cc1cccs1	none
COc1cccc(NC(=O)NCc2ccccc2Cl)c1	none (no result: MEKK2 WT-MEK5, MEKK3 PB1 HTS, FID counter, MEKK2 mut-MEK5)
Cc1ccc(C(=O)Nc2ccc(C)c(S(=O)(=O)Nc3ccccc3Cl)c2)s1	none
CCOc1ccc2c(c1)c(N=NC(=N)N)c(O)n2C	MEKK3 PB1 HTS 128 | MEKK2wt confirm inactive | MEKK2mut confirm inactive | MEKK3 confirm inactive
CCc1ccc(C(O)(CNCc2ccccc2)c2ccccc2)cc1 (configuration not stated)	MEKK2 mut-MEK5 26 | MEKK2wt confirm inactive | MEKK2mut confirm inactive | MEKK3 confirm inactive
O=C(CCC(=O)OCc1ccc([N+](=O)[O-])cc1)Nc1ccccc1Cl	none
COc1ccc(S(=O)(=O)N2CCC(C(=O)NCc3ccccc3)CC2)cc1OC	none
CCOC(=O)N1CCC(c2nc3ccccc3[nH]2)CC1	none
COc1ccc(C2CC(=O)Oc3c(C(CCN4CCCCC4)c4ccc(N(C)C)cc4)c(OC)cc(OC)c32)cc1 (configuration not stated)	MEKK2 WT-MEK5 156.0 (no result: FID counter) | MEKK2wt confirm inactive | MEKK2mut confirm inactive | MEKK3 confirm inactive
COc1ccc(CC(=O)NNc2ncnc3c2cnn3-c2ccc(C)cc2)cc1	none
